Measured values taken from PubChem BioAssay AID1159580 (chemical genetic matrix, 2015).
Values joined by “and” are separate entries in the source; they are usually repeats but may differ in a detail not shown here. Equal values may be shown once. Among all 5,500 compounds or so, about 2,000 (36%) were called active. Roughly 18% stayed inconclusive and do not appear here. Rule as the data show it: active = normalized growth mostly below about 0.91 (no sharp cut-off); inconclusive = no clear call, values can overlap the other calls; inactive = mostly above about 0.92. This is one part of the list.

Experiment: chemical genetic growth profiling, strain panel (AID 1159580);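 also: tested at 20 µM; growth read once vehicle control cultures reached saturation at 30 °C; 1 = growth at the plate median or of vehicle wells; lower values mean less growth of the strain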
Settings: S. cerevisiae deletion strains, growth OD

Measured: normalized growth

CN(C)CCC(c1ccccc1)c1ccccn1 (centres undefined)
inactive: locus YAL013W, strain DEP1, stronger effect = lower value 0.99 | locus YAL021C, strain ccr4, stronger effect = lower value 1.02 | locus YAL026C, strain drs2, stronger effect = lower value 1.02 | locus YAL030W, strain snc1, stronger effect = lower value 1 | locus YAL040C, strain CLN3, stronger effect = lower value 1.01 | locus YBL061C, strain skt5, stronger effect = lower value 1.01 | locus YBR009C, strain hhf1, stronger effect = lower value 1.01 | locus YBR021W, strain FUR4, stronger effect = lower value 1.01 | locus YBR023C, strain chs3, stronger effect = lower value 1.01 | locus YBR171W, strain sec66, stronger effect = lower value 1.03 | locus YBR229C, strain ROT2, stronger effect = lower value 1 | locus YBR231C, strain swc5, stronger effect = lower value 1.01 | locus YBR279W, strain paf1, stronger effect = lower value 1.01 | locus YCL011C, strain gbp2, stronger effect = lower value 1.01 | locus YCL016C, strain dcc1, stronger effect = lower value 1.02 | locus YCL029C, strain bik1, stronger effect = lower value 1 | locus YCL061C, strain MRC1 (second series), stronger effect = lower value 1.01 | locus YCL061C, strain MRC1, stronger effect = lower value 1.01 | locus YCL069W, strain vba3, stronger effect = lower value 1.01 | locus YCR088W, strain abp1, stronger effect = lower value 1 | locus YDL005C, strain med2, stronger effect = lower value 1.02 | locus YDL035C, strain GPR1, stronger effect = lower value 1.01 | locus YDL040C, strain nat1, stronger effect = lower value 1.01 | locus YDL074C, strain BRE1, stronger effect = lower value 0.991 | locus YDL101C, strain DUN1, stronger effect = lower value 1.01 | locus YDL134C, strain PPH21, stronger effect = lower value 1.01 | locus YDL185W, strain tfp1, stronger effect = lower value 1 | locus YDL192W, strain arf1, stronger effect = lower value 1.01 | locus YDR001C, strain nth1, stronger effect = lower value 1.01 | locus YDR069C, strain doa4, stronger effect = lower value 0.994 | locus YDR101C, strain arx1, stronger effect = lower value 1 | locus YDR137W, strain rgp1, stronger effect = lower value 1.03 | locus YDR150W, strain NUM1, stronger effect = lower value 1.01 | locus YDR159W, strain sac3, stronger effect = lower value 1.02 | locus YDR162C, strain NBP2, stronger effect = lower value 1.01 | locus YDR195W, strain ref2 0.981 | locus YDR297W, strain sur2, stronger effect = lower value 1 | locus YDR318W, strain mcm21, stronger effect = lower value 1.01 | locus YDR334W, strain swr1, stronger effect = lower value 1.01 | locus YDR335W, strain msn5, stronger effect = lower value 1.01 | locus YDR363W, strain ESC2, stronger effect = lower value 1.05 | locus YDR388W, stronger effect = lower value 1 | locus YDR392W, strain spt3, stronger effect = lower value 0.973 | locus YDR502C, strain sam2, stronger effect = lower value 0.994 | locus YEL003W, strain gim4, stronger effect = lower value 0.993 | locus YEL037C, strain rad23, stronger effect = lower value 1.02 | locus YEL061C, strain CIN8 (second series), stronger effect = lower value 1.01 | locus YEL061C, strain CIN8, stronger effect = lower value 1 | locus YER002W, strain NOP16, stronger effect = lower value 1.01 | locus YER015W, strain faa2, stronger effect = lower value 1.01 | locus YER016W, strain bim1, stronger effect = lower value 1.01 | locus YER110C, stronger effect = lower value 1 | locus YER111C, strain swi4, stronger effect = lower value 1.03 | locus YER155C, strain BEM2 (second series), stronger effect = lower value 1.02 | locus YER155C, strain BEM2, stronger effect = lower value 1 | locus YER167W, strain BCK2, stronger effect = lower value 1.01 | locus YFR010W, strain ubp6, stronger effect = lower value 1.01 | locus YGL078C, strain dbp3, stronger effect = lower value 0.991 | locus YGL086W, strain mad1, stronger effect = lower value 0.997 | locus YGL167C, strain pmr1, stronger effect = lower value 1.02 | locus YGL173C, strain kem1, stronger effect = lower value 1.01 | locus YGL227W, strain vid30, stronger effect = lower value 1.02 | locus YGL240W, strain doc1, stronger effect = lower value 0.999 | locus YGL248W, strain PDE1, stronger effect = lower value 1 | locus YGL253W, strain hxk2, stronger effect = lower value 1.02 | locus YGR135W, strain pre9, stronger effect = lower value 1.01 | locus YGR229C, strain SMI1, stronger effect = lower value 0.992 | locus YGR252W, strain gcn5, stronger effect = lower value 0.948 | locus YHR013C, strain ard1, stronger effect = lower value 1.03 | locus YHR027C, strain rpn1, stronger effect = lower value 1.03 | locus YHR030C, strain SLT2, stronger effect = lower value 1.01 and 0.972 | locus YHR079C, strain IRE1 (second series), stronger effect = lower value 1.01 | locus YHR079C, strain IRE1, stronger effect = lower value 0.975 | locus YHR094C, strain hxt1, stronger effect = lower value 1 | locus YHR129C, strain ARP1, stronger effect = lower value 0.998 | locus YHR142W, strain chs7, stronger effect = lower value 1.01 | locus YHR200W, strain rpn10, stronger effect = lower value 0.998 | locus YIL066C, strain RNR3, stronger effect = lower value 1.01 | locus YIL073C, strain SPO22, stronger effect = lower value 1.04 | locus YIL125W, strain kgd1, stronger effect = lower value 1.01 | locus YIR030C, strain dcg1, stronger effect = lower value 1.01 | locus YJL092W, strain hpr5, stronger effect = lower value 1.01 | locus YJL095W, strain BCK1 (second series), stronger effect = lower value 1.01 | locus YJL095W, strain BCK1, stronger effect = lower value 0.99 and 0.976 | locus YJL115W, strain asf1, stronger effect = lower value 1.01 | locus YJL129C, strain trk1, stronger effect = lower value 1.01 | locus YJL134W, strain LCB3, stronger effect = lower value 1.01 | locus YJL154C, strain vps35, stronger effect = lower value 1.01 | locus YJL164C, strain tpk1, stronger effect = lower value 1.01 | locus YJL166W, strain qcr8, stronger effect = lower value 1 | locus YJL168C, strain set2, stronger effect = lower value 1.01 | locus YJL187C, strain SWE1 (second series), stronger effect = lower value 1.01 | locus YJL187C, strain SWE1, stronger effect = lower value 1 | locus YJR043C, strain POL32, stronger effect = lower value 0.997
